13 compounds from PubChem BioAssay (NCATS) can be followed below.

One assay concerns WaGa. The assay can be described thus: qHTS assay to identify novel small-molecules to repurpose for Merkel cell carcinoma treatment (AID 1296009). Further: nearly all actives have a fitted effect of over 60% in size. Further: potency means the concentration at half of the fitted maximal effect. Particulars: MCC and control cell lines, CellTiter-Glo viability, 72 h; series mostly up to 46 µM. An outline of the steps: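 Cell viability, measured as CellTiter-Glo luminescence, was normalized between DMSO and no-cell wells. The cells had been exposed to 8- or 11-point compound dilutions for 72 hr at 37 degree celsius.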
Background: qHTS replaces the single test concentration by a dilution series.

In a further assay the test system is C33A. Description: Primary qHTS to identify gynecologic anti-cancer compounds using libraries of approved drugs and bioactive compounds (AID 1345084). Further: nearly all actives have a fitted effect of over 55% in size. Further: potency means the concentration at half of the fitted maximal effect. Particulars: Gynecologic cancer cell panel viability, ATPlite luminescence, 48 h; series mostly up to 57.5 µM. A digest of the protocol: (§1)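 In this quantitative HTS, cell killing is estimated from loss of ATP-dependent luciferase light. Cells see five compound concentrations over a 48 h exposure.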

A further assay concerns CASKI. The assay is described as above. Particulars: Gynecologic cancer cell panel viability, ATPlite luminescence, 48 h; series mostly up to 57.5 µM. A digest of the protocol: as §1
On the technique in general: ATP-based viability assays read luminescence as a measure of living cells.

The subject of a further assay is Es-2. The assay is described as above. Particulars: Gynecologic cancer cell panel viability, ATPlite luminescence, 48 h; series mostly up to 57.5 µM. An outline of the steps:
as §1

For another assay, the system named is HeLa. Described as above. Conditions: Gynecologic cancer cell panel viability, ATPlite luminescence, 48 h; series mostly up to 57.5 µM. A digest of the protocol: as §1
For the next assay, the system named is Hek293T. The assay is described as above. Conditions: Gynecologic cancer cell panel viability, ATPlite luminescence, 48 h, control line for the selectivity index; series mostly up to 57.5 µM. A digest of the protocol:
as §1

A further assay relates to Tov-21-G. The description is as above. Particulars: Gynecologic cancer cell panel viability, ATPlite luminescence, 48 h; series mostly up to 57.5 µM. An outline of the steps: as §1
Assay [1] in a line: Drug repurposing screens with cells derived from glioblastoma tumor samples (AID 1345199). Further: nearly all actives have a fitted effect of over 40% in size. Further: potency means the concentration at half of the fitted maximal effect. On activity, negative = cell killing: on the % scale 0 is the no-effect control and ±100 the full control effect. Conditions: GBM patient neurospheres viability, ATP luminescence, 48 h. A digest of the protocol:
(§2)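 Primary testing used CD133+ neurospheres from four GBM patients, seven concentrations, 48 h exposure and ATP-based viability; confirmation added three slower-growing patient lines.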

Assay [2] can be described thus: qHTS assay for small molecule activators of the human pregnane X receptor (PXR) signaling pathway (AID 720659; call rule not given here; further: 0% is about no effect).
Another assay has as its system JEG-3. The assay can be described thus: Primary qHTS to identify gynecologic anti-cancer compounds using libraries of approved drugs and bioactive compounds (AID 1345084). Further: nearly all actives have a fitted effect of over 55% in size. Further: potency means the concentration at half of the fitted maximal effect. Particulars: Gynecologic cancer cell panel viability, ATPlite luminescence, 48 h; series mostly up to 57.5 µM. A digest of the protocol:
as §1

For the next assay, the system named is OV90. The description is as above. Particulars: Gynecologic cancer cell panel viability, ATPlite luminescence, 48 h; series mostly up to 57.5 µM. An outline of the steps: as §1
The test system of another assay is PA-1. Described as above. Particulars: Gynecologic cancer cell panel viability, ATPlite luminescence, 48 h; series mostly up to 57.5 µM. An outline of the steps: as §1
The subject of the next assay is SKOV3. The assay is described as above. Particulars: Gynecologic cancer cell panel viability, ATPlite luminescence, 48 h; series mostly up to 57.5 µM. A digest of the protocol: as §1
In the next assay the test system is Tov112D. Described as above. Conditions: Gynecologic cancer cell panel viability, ATPlite luminescence, 48 h; series mostly up to 57.5 µM. An outline of the steps: as §1
For the next assay, the system named is CAOV3. The assay is described as above. Particulars: Gynecologic cancer cell panel viability, ATPlite luminescence, 48 h; series mostly up to 57.5 µM. An outline of the steps: as §1
Assay [3] can be described thus: qHTS assay to identify inhibitors of the type 1 interferon - major histocompatibility complex class I in skeletal muscle: Counter screen cell viability and HiBit confirmation (AID 1347412). Further: potency means the concentration at half of the fitted maximal effect; nearly all actives have a fitted effect of over 60% in size. Conditions: iHSKM muscle cells + IFN-b, HiBiT or CellTiter-Glo, 24 h. An outline of the steps: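 Duplicate plates, pinned identically: one read for HiBiT-tagged endogenous HLA-B luminescence, the other for ATP-content viability via CellTiter Glo. Cells were genome-engineered human myoblasts given 4 ng/ml IFN-b; compounds 12-pt, 1:3 from 46 uM final; 24 hr exposure.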

A further assay has as its system astro. Description: Drug repurposing screens with cells derived from glioblastoma tumor samples (AID 1345199). Further: nearly all actives have a fitted effect of over 40% in size. Further: potency means the concentration at half of the fitted maximal effect. On activity, negative = cell killing: on the % scale 0 is the no-effect control and ±100 the full control effect. Conditions: viability, ATP luminescence, 48 h; series mostly up to 45.9 µM. A digest of the protocol:
as §2

In assay [4] the target is Nuclear receptor subfamily 1 group I member 2 (Rattus norvegicus) (UniProt Q9R1A7). The assay can be described thus: qHTS assay for small molecule activators of the rat pregnane X receptor (rPXR) signaling pathway (AID 651751; call rule not given here; further: 0% is about no effect). Particulars: rPXR reporter cells, luciferase (One-Glo), 24 h.
Setting [5] is: at 20 µM (top of the series), tumour line C.
[6] abbreviates: at 21.2 µM (top of the series), tumour line B.
Where [7] appears, read: at 21.2 µM (top of the series), tumour line D.
Setting [8] is: at 46.1 µM (top of the series), tumour line C.
Setting [9] is: at 45.9 µM (top of the series), tumour line B.
The mark [10] stands for this setting: at 45.9 µM (top of the series), tumour line D.
The mark [11] stands for this setting: at 46 µM (top of the series), tumour line A.

Values joined by “and” are separate entries in the source; they are usually repeats but may differ in a detail not shown here. Equal values may be shown once. Unmarked numbers belong to inactive results. Results filed as inconclusive are left out. Active and inactive are the calls of the source. Unless noted, the call rests on the fitted dose curve; in most records, active means well fitted curve in the direction sought with a large enough effect; inconclusive means small, poorly fitted or top-dose-only effect, or another doubt; inactive means no such curve, though single readings can be large; an effect the other way counts as inactive or inconclusive.

Sequence of Nuclear receptor subfamily 1 group I member 2 (Rattus norvegicus) (Q9R1A7 whole entry, looked up): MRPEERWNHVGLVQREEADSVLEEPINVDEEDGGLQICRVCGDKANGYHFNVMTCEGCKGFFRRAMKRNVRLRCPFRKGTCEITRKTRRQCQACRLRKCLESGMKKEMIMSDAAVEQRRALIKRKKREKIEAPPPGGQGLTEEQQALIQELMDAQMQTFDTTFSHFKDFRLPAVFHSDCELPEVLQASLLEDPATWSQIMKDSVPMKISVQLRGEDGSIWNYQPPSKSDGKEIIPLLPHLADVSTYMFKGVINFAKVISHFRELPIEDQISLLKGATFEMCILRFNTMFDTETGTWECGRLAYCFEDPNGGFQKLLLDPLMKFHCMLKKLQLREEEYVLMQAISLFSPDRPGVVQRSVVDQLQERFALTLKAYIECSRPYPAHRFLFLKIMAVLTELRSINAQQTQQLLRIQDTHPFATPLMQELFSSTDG

As to `CN(C)c1ccc(N=NS(=O)(=O)O)cc1`, the Potency with WaGa is 40.7 µM (active). Moreover, the Potency result with C33A, with CASKI, in the assay with Es-2, in the assay on HeLa, in the assay on Hek293T and with Tov-21-G was “inactive” throughout. The activity, negative = cell killing in [1] (at 91.6 µM (top of the series), tumour line B) is -16.9%. Also, in [2], the result was inactive.
Consider `Cc1c(Nc2ncccc2C(=O)O)cccc1C(F)(F)F`, for which the Potency result with WaGa, with C33A, in the assay with CASKI, in the assay on Es-2, in the assay with HeLa and with Hek293T was “inactive” each time. Besides, the Potency result with JEG-3, in the assay with OV90, with PA-1, in the assay on SKOV3, with Tov-21-G and in the assay with Tov112D was “inactive” each time. Also, the activity, negative = cell killing in assay [1] (setting [5]) is -8.1%; in assay [1] (setting [6]), -18.2%; in [1] (setting [7]), -22.5%.
As to `Cc1cc(O)c2ccccc2c1O`, the Potency is 23.7 µM (active) in the assay with WaGa and 35.5 µM (active) in assay [1] (tumour line A). The Potency result in the assay on C33A, in the assay with CASKI, in the assay with HeLa, in the assay on Hek293T, with JEG-3 and in the assay on OV90 was “inactive” throughout. Moreover, the Potency entry in the assay on SKOV3 and in the assay with Tov112D was “inactive” in each case. The activity, negative = cell killing in [1] (setting [8]) was 5.51%.
In the case of `O=C(O)[C@H](CC(=O)N1C[C@H]2CCCC[C@H]2C1)Cc1ccccc1`, the Potency entry in the assay on C33A, in the assay on CAOV3, in the assay with CASKI, in the assay on Es-2, with HeLa and in the assay on Hek293T was “inactive” each time. Besides, the Potency entry with JEG-3, in the assay with OV90, with PA-1, with SKOV3, with Tov-21-G and in the assay on Tov112D was “inactive” throughout. The activity, negative = cell killing in assay [1] (setting [9]) is -13.2%; in [1] (setting [10]) it was -11.7%; in assay [1] (setting [11]) it was -25.9%; in [1] (setting [8]) it was -20.5%.
As to `CCOC(=O)c1ccccc1O`, the Potency entry in the assay with WaGa, with C33A, in the assay on CASKI, in the assay on Es-2, with HeLa and in the assay on Hek293T was “inactive” throughout. The Potency result with JEG-3, with OV90, with PA-1, in the assay with SKOV3, with Tov-21-G and with Tov112D was “inactive” each time. Further, the activity, negative = cell killing in [1] (setting [9]) was -4.37% and -22.2%; in assay [1] (setting [10]), -0.79% and -11.1%; in assay [1] (setting [11]), -24.1%; in [1] (setting [8]), -28.6% and -1.56%.
Consider `O=C(CCN1CCN(CCO)CC1)N1c2ccccc2Sc2ccc(C(F)(F)F)cc21`, for which the Potency entry in the assay on WaGa, with C33A, in the assay on CASKI, with Es-2, in the assay on HeLa and in the assay on Hek293T was “inactive” each time. Further, the Potency result with JEG-3, with OV90, in the assay with PA-1, with SKOV3, with Tov-21-G and in the assay with Tov112D was “inactive” throughout. Also, the activity, negative = cell killing in assay [1] (setting [9]) is -17.6%. For the same compound, the Potency in [1] (tumour line A) is 11.2 µM (active).
For the compound `COC(=O)c1nc(Cl)c(Cl)nc1N`, the Potency with WaGa is 1.5 µM (active); in the assay with C33A, 8.91 µM (active); in the assay on HeLa, 7.08 µM (active); in the assay with Hek293T, 14.1 µM (active); in the assay with PA-1, 14.1 µM (active); in the assay on Tov-21-G, 12.6 µM (active). In addition, the figures for the Potency (with Tov112D; in assay [3] (HiBiT); in [3] (Viability)) were 3.16 µM (active), 2.22 µM (active) and 11.1 µM (active), respectively.
Take `CN(C)CCn1nnnc1SCC1=C(C(=O)O)N2C(=O)[C@@H](NC(=O)Cc3csc(N)n3)[C@H]2SC1`: the Potency result in the assay on WaGa, in the assay on C33A, in the assay on CASKI, in the assay with Es-2, with HeLa and in the assay on Hek293T was “inactive” each time. For the same compound, the Potency result in the assay on JEG-3, in the assay on OV90, in the assay on PA-1, with SKOV3, in the assay with Tov-21-G and in the assay with Tov112D was “inactive” in each case. For the same compound, the activity, negative = cell killing is 7.42% in [1] (setting [5]), -1.03% in assay [1] (setting [6]) and -12.5% in [1] (setting [7]).
Consider `CCCCCCCCCCCCOCCO`, for which the Potency entry in the assay on WaGa, in the assay with C33A, with CASKI, in the assay with Es-2, in the assay with HeLa and with Hek293T was “inactive” throughout. Further, the Potency entry in the assay with JEG-3, in the assay on OV90, in the assay with PA-1, in the assay with SKOV3, in the assay with Tov-21-G and with Tov112D was “inactive” each time.
`COc1ccnc2c1CCCCC2S(=O)c1nc2ccccc2[nH]1` (configuration not stated): the Potency entry with WaGa, with C33A, in the assay with CASKI, in the assay with Es-2, in the assay with HeLa and in the assay with Hek293T was “inactive” in each case. The Potency entry with JEG-3, with OV90, with PA-1, in the assay on SKOV3, in the assay on Tov-21-G and in the assay on Tov112D was “inactive” throughout.
Regarding `CC(=O)O[C@H]1C[C@@]2(C)[C@@H](C[C@@H](O)[C@H]3[C@@]4(C)CC[C@@H](O)[C@@H](C)[C@@H]4CC[C@@]32C)/C1=C(\CCC=C(C)C)C(=O)O`, the Potency result in the assay with C33A, in the assay with CAOV3, in the assay with CASKI, in the assay with Es-2, with HeLa and in the assay on Hek293T was “inactive” throughout. For the same compound, the Potency result in the assay with JEG-3, with OV90, with PA-1, in the assay with SKOV3, with Tov-21-G and in the assay with Tov112D was “inactive” in each case. Also, the activity, negative = cell killing in assay [1] (setting [9]) is -17.2%; in [1] (setting [10]), 1.56%; in assay [1] (setting [8]) it was -26.3%.
Take `O=C(/C=C/c1ccccc1)NCCO`: the Potency result with WaGa, in the assay with C33A, in the assay with CASKI, with Es-2, in the assay with HeLa and in the assay with Hek293T was “inactive” throughout. The Potency entry in the assay on JEG-3, with OV90, with PA-1, in the assay with SKOV3, in the assay on Tov-21-G and with Tov112D was “inactive” in each case. Besides, the Potency entry in the assay on astro was “inactive”. The activity, negative = cell killing in assay [1] (setting [9]) was -16.2%; in assay [1] (setting [10]) it was -5.87%; in assay [1] (setting [8]), -18.2%.
Regarding `O=C(O)c1ccccc1Nc1cccc(C(F)(F)F)c1`, the Potency result with WaGa, in the assay on C33A, with CASKI, in the assay on Es-2, with HeLa and in the assay with Hek293T was “inactive” throughout. In addition, the Potency result in the assay with JEG-3, with OV90, in the assay with PA-1, with Tov-21-G and in the assay with Tov112D was “inactive” in each case. Moreover, the activity, negative = cell killing was -9.13% in assay [1] (setting [9]), -1.02% in assay [1] (setting [10]), -4.14% in assay [1] (setting [11]) and -6.5% in assay [1] (setting [8]). Moreover, in assay [4], the max response is 1.7%. Besides, the compound was called inactive in assay [2].
